Bioassay records as filed in PubChem.
The list is not random: actives were taken first. Their share in the collection is about 7.4%.
Rab9 prom act – activates the Rab9 promoter | Huh7 Rab9 promoter-luciferase reporter, luminescence, 24 h | 320,000 tested, 2.8% active | Potency, µM (doses to about 9.22 µM), without a hit: at the highest dose activation, negative = inhibition, most hits filed as activators; further: % of control where 0% means no effect; nearly all actives have a fitted effect of over 60% in size
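Rab9 promoter-driven luciferase in stably transfected Huh7 cells; 1500 cells/well rested 2 h, exposed to compound in DMSO for 24 h at 37 °C, 5% CO2. Luminescence read 10 min after adding luciferase reagent at ambient temperature.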
SMN2 splice up – increases expression of the SMN2 splice variant | 210,000 tested, 2.8% active | Potency, µM (series often up to 46.1 µM), for inactives: at the top dose activity change, positive = activation, usual class: activators | AID 1458 | HEK293 SMN2-luciferase splicing reporter, luminescence, 30-36 h; further: % of control where 0% means no effect; nearly all actives have a fitted effect of over 55% in size
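HEK293 cells carry an SMN2 minigene-luciferase reporter in which exon 7 inclusion puts luciferase in frame. Cells were seeded at 2000 cells/well, attached for 10-12 hours, then exposed to compounds for 30-36 hours at 37C before ONE-Glo luminescence.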
FLuc modulator – counter-screen for miR-21 project: firefly luciferase inhibitors or activators; P08659; purified FLuc, Km substrates, luminescence inhibition; Potency, µM (doses to about 57.5 µM), for the others: at the top dose activity change, negative = inhibition, usual class: inhibitors; 360,000 tested, 6.9% active; AID 588342;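 further: plate controls were vehicle for no effect and reference inhibitor for full effect; nearly all actives have a fitted effect of over 55% in size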
Target sequence (P08659 whole entry, looked up): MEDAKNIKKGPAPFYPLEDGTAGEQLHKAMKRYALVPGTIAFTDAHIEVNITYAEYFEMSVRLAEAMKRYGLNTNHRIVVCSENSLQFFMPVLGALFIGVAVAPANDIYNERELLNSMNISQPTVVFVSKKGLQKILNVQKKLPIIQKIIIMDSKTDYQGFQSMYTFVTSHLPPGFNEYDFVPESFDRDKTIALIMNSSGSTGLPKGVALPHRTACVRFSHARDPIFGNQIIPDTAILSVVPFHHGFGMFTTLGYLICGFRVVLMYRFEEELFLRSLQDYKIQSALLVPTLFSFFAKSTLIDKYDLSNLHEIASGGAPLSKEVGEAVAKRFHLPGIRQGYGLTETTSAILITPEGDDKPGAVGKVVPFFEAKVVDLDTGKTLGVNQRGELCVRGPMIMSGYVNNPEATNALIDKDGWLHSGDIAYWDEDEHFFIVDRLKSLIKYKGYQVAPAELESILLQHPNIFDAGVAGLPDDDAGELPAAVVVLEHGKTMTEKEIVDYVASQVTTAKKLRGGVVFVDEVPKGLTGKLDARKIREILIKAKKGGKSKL
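Purified P. pyralis luciferase, 10 nM final, with Km-level 10 uM D-luciferin and 10 uM ATP in 50 mM Tris acetate pH 7.5, 10 mM Mg acetate, 0.01% Tween-20, 0.05% BSA; 6-point qHTS titration about 60 µM downward; luminescence read.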
NPC1 prom act – NPC1 promoter activation; Huh7 NPC1 promoter luciferase reporter, 24 h; Potency, µM (series often up to 9.22 µM), for the others: at the highest dose activation, actives largely listed as activators; 320,000 tested, 2.4% active; further: % of control where 0% means no effect; nearly all actives have a fitted effect of over 60% in size
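In 1536-well qHTS, Huh7 cells harboring an NPC1 promoter–luciferase construct received compound for 24 h; activation was quantified by luminescence following luciferase reagent addition.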
ELG1 genotox – genotoxicity induction in ELG1-luciferase HEK293T cells. HEK293T ELG1-luciferase reporter, luminescence, 16 h. Potency, µM (highest dose often 46 µM), for the others: at the top dose activity change, positive = activation, actives largely listed as activators. 330,000 tested, 1.3% active; further: % of control where 0% means no effect; nearly all actives have a fitted effect of over 60% in size
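HEK293T cells expressing luciferase-tagged ELG1 were treated with compound or DMSO for 16 hr at 37°C. Luciferase activity was then read after 30 min with ONE-Glo at room temperature; rising signal flags genetic stress.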
Active calls of the source: *; ? = inconclusive; . = not tested or not shown; [ ] = dose if it differs, or a comment. The call rests on the fitted dose curve; in most records, active means well fitted curve in the direction sought with a large enough effect; inconclusive means small, poorly fitted or top-dose-only effect, or another doubt; inactive means no such curve, though single readings can be large; an effect the other way counts as inactive or inconclusive. Potency means the concentration at half of the fitted maximal effect.

SMILES	Rab9 prom act	SMN2 splice up	FLuc modulator	NPC1 prom act	ELG1 genotox
COc1ccc(NC(=O)c2cc(Br)ccc2Cl)c([N+](=O)[O-])c1	-3%	-10%	4%	-3%	5%
COc1cccc(-c2noc(-c3ccoc3C)n2)c1	2.5µM*	.	6.7µM*	?	?
COCCN(C(=O)COC(=O)Cc1coc2cc3c(cc12)CCC3)c1c(N)n(Cc2ccccc2)c(=O)[nH]c1=O	-4%	.	24µM*	-4%	0%
COc1cccc(NC(=O)CSc2nnc(-c3cc(C)n(-c4ccccc4)c3C)o2)c1	19%	-42%	12µM*	21%	15%
CC(=O)c1sc2nsc(SCCN3CCOCC3)c2c1N	16%	.	-19%	1%	6%
COc1ccccc1CNC(=O)C1CCN(c2nc3ccc(Cl)cc3[nH]2)CC1	.	.	-17%	.	.
CN(Cc1ccccc1)C(=O)c1cc(-c2ccc(Br)cc2)on1	?	?	15µM*	9%	8%
CCC(CC)C(=O)Nc1cccc(-c2cn3cccnc3n2)c1	.	.	-8%	.	.
CCc1ccc2c(O)c3c(cc2c1C(=O)OC)C(=O)c1c(O)ccc(O)c1C3=O	.	4%	.	.	.
CCOC(=O)CCCN1C(=O)CCn2nc(-c3cn(C)c4ccccc34)cc21	.	11%	1%	.	.
CCOC(=O)C1CCCN(C(=O)c2cc(-c3ccccc3)on2)C1 (configuration not stated)	4µM*	22µM*	-17%	?	?
Cc1ccc2cc3cc(C(=O)NC4CC4)oc3nc2c1	2.5µM*	.	11µM*	4µM*	?
CCc1ccc(NS(=O)(=O)c2ccc(NC(=O)N3CCCC3)cc2)cc1	.	.	2%	.	.
COc1ccc(-n2c(=O)c(-c3ccc(Cl)cc3)nc3cnc(N4CCOCC4)nc32)cc1	.	2%	.	.	.
CC1=CC(=O)C2=C(C)C[C@H](OC(=O)Cc3ccccc3)C3[C@H](OC(=O)[C@H]3C)C12 (some centres not stated)	.	-5%	.	.	.
CCc1cccc(N2C(=O)CSC23C(=O)Nc2ccccc23)c1 (configuration not stated)	.	.	1%	.	.
CCNC(=S)/N=C(\N)Nc1nc(C)c2cc(C)ccc2n1	2.8µM*	.	6µM*	3.5µM*	?
O=C(Nc1ccc2c(c1)CCC2)c1cccs1	1.6µM*	.	6.7µM*	2µM*	?
COc1ccc(C(=S)NC2CCCCC2)cc1	?	.	12µM*	8%	10%
Cc1nn2cc(-c3cccc(Cl)c3)cnc2c1Cl	?	13µM*	-20%	-12%	18%
CC(=O)Nc1ccc(NC(=O)C(Cc2ccccc2)N2Cc3ccccc3C2=O)cc1 (configuration not stated)	.	.	-10%	.	.
CCN1C(=S)SC(=O)C1=C1C=C(C)N(Cc2ccco2)C(C)=C1	0.63µM*	?	3.4µM*	1.4µM*	2.6µM*
CCOC(=O)C1=NN(c2ccc(Cl)cc2)C(=O)C1	?	.	9.5µM*	?	?
CCN=c1scc(-c2ccccc2)n1/N=C/c1ccccn1	0.56µM*	14µM*	0.6µM*	0.35µM*	?
COc1ccc(/C=N/Nc2nc(Nc3ccccc3)nc(N3CCCC3)n2)cc1	4%	-20%	-10%	5%	-14%
SMILES	Rab9 prom act	SMN2 splice up	FLuc modulator	NPC1 prom act	ELG1 genotox
Cc1ccc(NC(=O)N2CCCC(c3ccccc3)C2)cc1 (configuration not stated)	23%	.	12µM*	2%	2%
COc1ccc(C2CC(=O)c3cc(-c4nc(-c5cccc([N+](=O)[O-])c5)cs4)c(=O)n(-c4ccccc4C)c3C2)cc1 (configuration not stated)	.	7%	-7%	.	.
COC(=O)c1ccc(NC(=O)c2cccnc2)cc1	11%	.	2%	-1%	8%
Clc1ccccc1CSc1cc2c(nn1)-c1ccccc1CC2	2.5µM*	20µM*	5.4µM*	?	?
O=C(NCc1ccco1)c1cc(-c2ccc(Cl)cc2)on1	?	-11%	-11%	3.2µM*	16%
CC(C)c1nn2c(=O)cc(COC(=O)c3ccc(NC(=O)CCc4ccccc4)cc3)nc2s1	.	.	0%	.	.
COc1ccc(/C=N/Nc2nc(C(=O)O)cs2)cc1	?	.	0.67µM*	?	6%
CSc1nc2ccccc2s1	0%	-8%	-8%	-1%	2%
Cc1cc(-c2csc(NC(=O)C3=COCCO3)n2)c(C)n1C	17%	.	-13%	10%	1%
Cn1cc(C(=O)N/N=C/c2cccs2)c2ccccc21	?	22µM*	15µM*	?	?
Cc1nc2ccccn2c(=O)c1NC(=O)c1ccccc1Cl	.	.	7%	.	.
CN(C)/C=N/c1ncn(-c2ncc(C(F)(F)F)cc2Cl)n1	2.2µM*	11µM*	?	3.2µM*	?
COC(=O)C(Cc1ccc(OC(=O)c2ccccc2C)cc1)N1Cc2ccccc2C1=O (configuration not stated)	?	?	-14%	?	-1%
Cc1ccc(NC(=O)CSCC(=O)O)cc1	14%	.	2%	-5%	1%
COc1ccc(C(=O)Nc2cc(C)c(NC(=O)c3ccccn3)cn2)cc1	?	.	1.1µM*	?	2%
CCOC(=O)c1ccc(CNC(=O)c2cc(COc3ccccc3SC)on2)o1	?	.	8.5µM*	2.5µM*	?
Cc1ccc(CNC(=O)c2ccc(N3CCCC3)c(NC(=O)Nc3ccc(C)cc3)c2)cc1	.	.	4%	.	.
Cn1ccsc1=NC(=O)c1ccc(=O)[nH]c1	-3%	.	-1%	2%	2%
c1coc(-c2ccc3ncnc(NCc4cccs4)c3c2)c1	-1%	.	5%	4%	.
N#Cc1ccsc1NC(=O)COC(=O)c1ccc(Br)o1	.	.	.	.	4%
Cc1c(CC(=O)N2CCC(C(N)=O)CC2)c(=O)oc2cc3c(cc12)CCC1(CCCCC1)O3	-6%	.	19µM*	6%	-5%
Cc1cc(C(=O)OC(C)C(=O)Nc2nc(-c3ccccc3)cs2)c(C)o1 (configuration not stated)	-3%	29%	3%	-2%	2%
O=C(Nc1ccc(F)cc1F)c1cc2c(=O)n3ccccc3nc2s1	.	-7%	-6%	.	.
Nc1nc(-c2ccccc2)cs1	29%	11%	?	21%	?
Cc1cccc2c1-c1sc(C(=O)Nc3nccs3)cc1CO2	1.1µM*	?	2.4µM*	2.5µM*	?
SMILES	Rab9 prom act	SMN2 splice up	FLuc modulator	NPC1 prom act	ELG1 genotox
CCCCc1nc2c(c3c1C[C@H](C)OC3)CN(S(=O)(=O)c1ccccc1C(=O)OC)CC2	.	2%[9.22 µM]	.	.	.
Cc1cc(Cl)ccc1OCC(=O)NC1CCCC1	2%	-76%	?	-1%	?
CCOc1ccc2nc(NC(=O)c3cnccn3)sc2c1	0.25µM*	.	1.5µM*	0.79µM*	?
CC(=O)Nc1ccc(/C=C/c2nc3ccccc3o2)cc1	0.45µM*	.	4.8µM*	2.2µM*	?
CCC(=O)c1ccc(N2CCC(C)CC2)c(F)c1	29%	.	21µM*	8%	13%
CCCOc1ccc(/C=N/NC(=O)c2c(-c3ccccc3)noc2C)cc1OC	5%	.	0%	-3%	-5%
C=CCNc1nc(-c2cc3ccccc3o2)cs1	0.63µM*	0.56µM*	0.34µM*	1µM*	0.52µM*
CCn1c(=O)cc(OCC(=O)Nc2cc(OC)c(OC)c(OC)c2)c2ccccc21	.	6%	1%	.	.
CCCCCCCCCCCCCCC/C=C/[C@@H](O)[C@H](NC(=O)CCCCCCCCCCCCC)OC (tested in a mixture with another compound)	.	-8%	.	.	.
